Inconclusive results are not listed. A number with no mark means an inactive call. Calls come from the whole dose curve; as a rule, active = well fitted cell-killing curve with a large enough effect; inconclusive = small, poorly fitted or top-dose-only effect, or effect the other way; inactive = flat fitted curve, though single readings scatter. Where a SMILES comes first, the peptide text is derived from it. [ ]: non-standard residue; d: D form. pGlu = O=C1CC[C@@H](C(=O)O)N1
The compounds below were run on C33A (assay: Primary qHTS to identify gynecologic anti-cancer compounds using libraries of approved drugs and bioactive compounds (AID 1345084; note: nearly all actives have a fitted effect of over 55% in size)). Conditions: Gynecologic cancer cell panel viability, ATPlite luminescence, 48 h; series mostly up to 57.5 µM; activity change, negative = cytotoxicity: at the top concentration.
Summary of the method: (§1)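 Measured: luminescence after ATPlite addition (15 min, RT). Exposure: 48 h, 37 C, 5% CO2.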
% is set by controls: 0 for no effect and ±100 for the full control effect.

SMILES | activity change, negative = cytotoxicity
CCCCCN(CCCOC)C(=O)C(CCC(=O)O)NC(=O)c1ccc(Cl)c(Cl)c1 (centres undefined) | -3.5%
CCCCCCn1c(=O)c2c(ncn2C)n(C)c1=O | 4.54%
CCCc1ncc(C(=O)O)s1 | 21.7%
C/C(=N/NC(=O)c1ccncc1)C(=O)O | -2.59%
COC(=O)/C=C(/C)N | 2.93%
NS(=O)(=O)c1cc2c(cc1Cl)CN(C1CCCCC1)C2=O | 7.37%
O=C1NC(c2ccccc2)(c2ccccc2)C(=O)N1COP(=O)(O)O | 2.37%
CCc1cccc2c(CCO)c[nH]c12 | -2.34%
CCCCC(CC)CNC(=O)CC(C)OC(=O)CCC(=O)O (centres undefined) | 7.23%
O=C(O)c1ccc(OCCN2CCCCC2)cc1 | -2.57%
CCCC(=O)O[C@]1(C(=O)CC)CC[C@H]2[C@@H]3CCC4=CC(=O)CC[C@]4(C)[C@H]3[C@@H](O)C[C@@]21C | -6.56%
CC(C)N(CCC(=O)c1ccc2ccccc2c1)Cc1ccccc1 | -14.2%
COC(=O)CCCCC(CCSS/C(CCO)=C(\C)N(C=O)Cc1cnc(C)nc1N)SC(C)=O (centres undefined) | 11.7%
O=C1CC2(CCCC2)CC(=O)N1 | -1.26%
CCCCOCCOC(=O)c1cccnc1 | 2.42%
CC(=O)N[C@@H](CO)C(=O)N[C@@H](CC(=O)O)C(=O)N[C@@H](CCCCN)C(=O)N1CCC[C@H]1C(=O)O (Ac-SDKP-OH) | 23.2%
CC(=O)O[C@@H]1CC2C3CCc4cc(OC(=O)c5ccccc5)ccc4C3CCC2(C)[C@H]1OC(C)=O (some centres undefined) | 11.4%
Cc1ccc2c(Cl)cc(Cl)c(O)c2n1 | 6.75%
CC(Oc1c(Cl)cccc1Cl)C1=NCCN1 (centres undefined) | -0.617%

SMILES | activity change, negative = cytotoxicity
N#CC1(c2ccc(F)cc2)CCC(=O)CC1 | 4.9%
CC1(C)OC(=O)Nc2ccc(Br)cc21 | 7.49%
Cc1cccc(C)c1NC(=O)c1ccc(N)cc1 | -7.16%
Cc1cccc(OCC(O)CNC(C)(C)C)c1C (centres undefined) | 1.33%
Cc1coc2ccccc2c1=O | 1.74%
COC(=O)c1cc(Cl)c(NC(C)=O)cc1OC | 0.594%
CSCC[C@H](NC(=O)[C@H](Cc1c[nH]c2ccccc12)NC(=O)CCNC(=O)OC(C)(C)C)C(=O)N[C@@H](CC(=O)O)C(=O)N[C@@H](Cc1ccccc1)C(N)=O | 8.13%
CC(C)C(=O)OCc1cccc(OC(=O)[C@@H]2N3C(=O)[C@@H](NC(=O)Cc4ccccc4)[C@H]3SC2(C)C)c1 | 18.5%
COC(=O)c1ccc(NC(C)=O)cc1OC | 0.403%
Cc1[nH]cnc1-c1ccc(Cl)cc1 | 1.53%
Cc1ccc(C(=O)C(=O)O)cc1C | -2.46%
COc1ccc(CCC(C)=O)cc1 | 19.7%
Cc1sccc1Br | 12.7%
CCc1cc2cc(OC)c(OC)cc2c(Cc2ccccc2)n1 | 14.3%
Cc1ccc(C(C)OC(=O)C2(C)CCC(C(=O)O)C2(C)C)cc1 (centres undefined) | -7.19%
Fc1ccc(C(c2ccc(F)cc2)N2CCNCC2)cc1 | -1.5%
CCOC(=O)Oc1ccc(CCNC(=O)[C@H](CCSC)NC(C)=O)cc1OC(=O)OCC | -1.82%
CCNC(=O)[C@@H]1CCCN1C(=O)[C@H](CCCN=C(N)N)NC(=O)[C@H](CC(C)C)NC(=O)CNC(=O)[C@H](Cc1ccc(O)cc1)NC(=O)[C@H](CO)NC(=O)[C@H](Cc1c[nH]c2ccccc12)NC(=O)[C@H](Cc1cnc[nH]1)NC(=O)[C@@H]1CCC(=O)N1 ([pGlu]HWSYGLRP-NHEt) | 8.31%

What follows are compounds tested on CAOV3 in the same assay as above. Conditions: Gynecologic cancer cell panel viability, ATPlite luminescence, 48 h; series mostly up to 57.5 µM; activity change, negative = cytotoxicity: at the top concentration.
Summary of the method: as §1

SMILES | activity change, negative = cytotoxicity
CCCCCN(CCCOC)C(=O)C(CCC(=O)O)NC(=O)c1ccc(Cl)c(Cl)c1 (centres undefined) | 12%
CCCCCCn1c(=O)c2c(ncn2C)n(C)c1=O | 4.78%
CCCc1ncc(C(=O)O)s1 | -16.5%
C/C(=N/NC(=O)c1ccncc1)C(=O)O | 11.5%
COC(=O)/C=C(/C)N | 8.65%
NS(=O)(=O)c1cc2c(cc1Cl)CN(C1CCCCC1)C2=O | 1.09%
O=C1NC(c2ccccc2)(c2ccccc2)C(=O)N1COP(=O)(O)O | 3.14%
CCc1cccc2c(CCO)c[nH]c12 | 13.4%
CCCCC(CC)CNC(=O)CC(C)OC(=O)CCC(=O)O (centres undefined) | -9.71%
O=C(O)c1ccc(OCCN2CCCCC2)cc1 | 5.64%
CCCC(=O)O[C@]1(C(=O)CC)CC[C@H]2[C@@H]3CCC4=CC(=O)CC[C@]4(C)[C@H]3[C@@H](O)C[C@@]21C | -20%
CC(C)N(CCC(=O)c1ccc2ccccc2c1)Cc1ccccc1 | -2.06%
COC(=O)CCCCC(CCSS/C(CCO)=C(\C)N(C=O)Cc1cnc(C)nc1N)SC(C)=O (centres undefined) | -2.88%
O=C1CC2(CCCC2)CC(=O)N1 | 20.1%
CCCCOCCOC(=O)c1cccnc1 | -5.85%
CC(=O)N[C@@H](CO)C(=O)N[C@@H](CC(=O)O)C(=O)N[C@@H](CCCCN)C(=O)N1CCC[C@H]1C(=O)O (Ac-SDKP-OH) | -1.3%
CC(=O)O[C@@H]1CC2C3CCc4cc(OC(=O)c5ccccc5)ccc4C3CCC2(C)[C@H]1OC(C)=O (some centres undefined) | -5.15%
Cc1ccc2c(Cl)cc(Cl)c(O)c2n1 | 0.947%
CC(Oc1c(Cl)cccc1Cl)C1=NCCN1 (centres undefined) | -22.8%

SMILES | activity change, negative = cytotoxicity
N#CC1(c2ccc(F)cc2)CCC(=O)CC1 | 7.2%
CC1(C)OC(=O)Nc2ccc(Br)cc21 | 8.14%
Cc1cccc(C)c1NC(=O)c1ccc(N)cc1 | 2.7%
Cc1cccc(OCC(O)CNC(C)(C)C)c1C (centres undefined) | -8.13%
Cc1coc2ccccc2c1=O | -8.74%
COC(=O)c1cc(Cl)c(NC(C)=O)cc1OC | 8.46%
CSCC[C@H](NC(=O)[C@H](Cc1c[nH]c2ccccc12)NC(=O)CCNC(=O)OC(C)(C)C)C(=O)N[C@@H](CC(=O)O)C(=O)N[C@@H](Cc1ccccc1)C(N)=O | 11%
CC(C)C(=O)OCc1cccc(OC(=O)[C@@H]2N3C(=O)[C@@H](NC(=O)Cc4ccccc4)[C@H]3SC2(C)C)c1 | 1.31%
COC(=O)c1ccc(NC(C)=O)cc1OC | -1.98%
Cc1[nH]cnc1-c1ccc(Cl)cc1 | 11.9%
Cc1ccc(C(=O)C(=O)O)cc1C | 11.3%
COc1ccc(CCC(C)=O)cc1 | 0%
Cc1sccc1Br | 32.2%
CCc1cc2cc(OC)c(OC)cc2c(Cc2ccccc2)n1 | -4.84%
Cc1ccc(C(C)OC(=O)C2(C)CCC(C(=O)O)C2(C)C)cc1 (centres undefined) | 3.08%
Fc1ccc(C(c2ccc(F)cc2)N2CCNCC2)cc1 | -0.992%
CCOC(=O)Oc1ccc(CCNC(=O)[C@H](CCSC)NC(C)=O)cc1OC(=O)OCC | -5.1%
CCNC(=O)[C@@H]1CCCN1C(=O)[C@H](CCCN=C(N)N)NC(=O)[C@H](CC(C)C)NC(=O)CNC(=O)[C@H](Cc1ccc(O)cc1)NC(=O)[C@H](CO)NC(=O)[C@H](Cc1c[nH]c2ccccc12)NC(=O)[C@H](Cc1cnc[nH]1)NC(=O)[C@@H]1CCC(=O)N1 ([pGlu]HWSYGLRP-NHEt) | 2.49%

Source: PubChem BioAssay (NCATS)
